# Inconclusive results are not listed. A number with no mark means an inactive call. Calls of active or inactive are those of the source. The call rests on the fitted dose curve; in most records, active means well fitted inhibition curve with a large enough effect; inconclusive means small, poorly fitted or top-dose-only effect; inactive means no such curve, though single readings can be large or run the other way.
# Experiment: Primary qHTS for inhibitors of nuclear receptor binding SET domain protein 2 (NSD2) in an RCH-ACV wild type WT cells (2C) (AID 1645877); further: nearly all actives have a fitted effect of over 70% in size
# Settings: RCH-ACV (leukaemia line) NSD2 WT (2C) viability, CellTiter-Glo, 72 h; series mostly up to 44.9 µM; activity change, negative = cell killing: at the top concentration
# On the % scale 0 is the no-effect control and ±100 the full control effect; potency means the concentration at half of the fitted maximal effect.
Compound,Potency,"activity change, negative = cell killing"
CO[C@H]1/C=C\O[C@@]2(C)Oc3c(C)c(O)c4c(O)c(c5c(nc6cc(C)ccn65)c4c3C2=O)NC(=O)/C(C)=C\C=C/[C@H](C)[C@H](O)[C@@H](C)[C@@H](O)[C@@H](C)[C@H](OC(C)=O)[C@@H]1C,10.3 µM (active),
COc1cc2c(c(OC)c1CC=C(C)C)C[C@H](c1ccc(O)cc1O)CO2,,-39.8%
COC(=O)C1(C)CCC2(C(=O)O)CCC3(C)C(=CCC4C5(C)CC(O)C(OC6OCC(O)C(O)C6O)C(C)(CO)C5CCC43C)C2C1 (centres undefined),,-14.6% [at 17.3 µM]
CC(O)c1cc(C(=O)N[C@@H](C)Cn2ccc(-c3ccc(C#N)c(Cl)c3)n2)n[nH]1 (some centres undefined),20.9 µM (active),
CC12CCC(OC3OC(CO)C(O)C(OC4OC(CO)C(O)C(O)C4O)C3O)CC1=CCC1C2CCC2(C)/C(=C3/COC(=O)C3)CCC12O (centres undefined),,-8.57% [at 17.3 µM]
C/C(=C/CO)CC[C@@H]1[C@@](C)(O)CCC2C(C)(C)CCC[C@]21C (some centres undefined),,-23.8%
CC(CCC1(O)OC2CC3C4CCC5CC(O[C@@H]6O[C@H](CO)[C@@H](O)[C@H](O)[C@H]6O[C@@H]6O[C@@H](C)[C@H](O)[C@@H](O)[C@H]6O)C(O)CC5(C)C4CCC3(C)C2C1C)CO[C@@H]1O[C@H](CO)[C@@H](O)[C@H](O)[C@H]1O (some centres undefined),,-13.5% [at 9.23 µM]
OC[C@@]1(O)CO[C@@H](OC[C@H]2O[C@@H](Oc3c[nH]c4ccccc34)[C@H](O)[C@@H](O)[C@@H]2O)[C@@H]1O,,-46% [at 17.3 µM]
O=C(O)CCCCCC[C@H]1C(=O)NC(=O)N1CC[C@@H](O)C1CCCCC1,,-30.3%

# Reference: PubChem BioAssay (NCATS)
